In PubChem BioAssay:
Active and inactive are the calls of the source.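 How the source made its calls: active means Her2 level under about 52% in both replicate screens, with viability over 70% of control (limit read from the data); inconclusive means Her2 under the limit in one screen only, or viability under 70%; inactive means Her2 level above the set limit.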

system: not listed separately; assay: reducers of endogenous Her2 protein level, primary screen, SKBR3 breast tumor cells, AlphaScreen, ATP viability (AID 461); conditions: 18-24 h, measured here: SKBR3 viability, ATP luminescence, at 10 µM;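 on viability: percent of carrier control wells set as 100% viability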

| SMILES | viability [%] |
| --- | --- |
| Cc1noc(C)c1COc1cccc(C(=O)Nc2ccc(C#N)cc2)c1 | 96 |
| Cc1ccc(NCc2nnc(SCC(=O)N3CCCCC3)n2CC2CCCO2)c(C)c1 (stereo not given) | 94.5 |
| COc1ccc(S(=O)(=O)N2CCOCC2)cc1C(=O)Nc1cc(C)on1 | 102 |
| CC(NC(=O)c1ccco1)C(c1cccs1)N1CCN(c2ccc(F)cc2)CC1 (stereo not given) | 96 |
| CCN1C(=O)NC(c2cc(Br)ccc2OC)C(C(=O)OC)=C1C (stereo not given) | 104 |
| COc1ccc(N2CCN(C(c3cccs3)c3nnnn3C3CCCC3)CC2)cc1 (stereo not given) | 90.5 |
| c1ccc(-n2c(Sc3cnccn3)nnc2-c2cccs2)cc1 | 114 |
| Nn1c(SCC(=O)Nc2ccc3c(c2)OCCO3)nnc1C(F)(F)F | 88.5 |
| O=C(NC1=NCCS1)NC12CC3CC(CC(C3)C1)C2 | 111 |
| CC1CCCCC1NC(=O)Cn1nnc(-c2ccc(Cl)cc2)n1 (stereo not given) | 86 |
| CCOC(=O)C(NC(=O)c1ccc(OC)cc1)(N1CCOCC1)C(F)(F)F (stereo not given) | 112 |
| CC(C)Cc1cc(C(=O)Nc2c(F)cc(F)cc2Br)no1 | 88.5 |
| CCC(C)(C(=O)NC1CCCCC1)N(CC1CCCO1)C(=O)c1ccccn1 (stereo not given) | 82 |
| COCCNC(=O)C(c1ccc(C)o1)N(Cc1ccc(OC)cc1)C(=O)Cn1nnc2ccccc21 (stereo not given) | 102 |
| CC(=O)c1c(C)[nH]c(C(=O)N2CCN(C(=O)c3ccco3)CC2)c1C | 85 |
| O=C(NC12CC3CC(CC(C3)C1)C2)c1cncc(O)c1 | 104 |
| CCOC(=O)C1CCN(c2nc3ccccc3nc2C(C#N)C(=O)OCCOC)CC1 (stereo not given) | 97 |
| Cc1ccccc1-c1nc(CN2CCC(C(=O)NCCCN3CCOCC3)CC2)c(C)o1 | 86.5 |
| COc1ccccc1NC(=O)C1=C(C)Nc2nnnn2C1c1ccccc1OC (stereo not given) | 94 |
| O=C(C1CCCN(S(=O)(=O)c2cnc[nH]2)C1)N1CC(=O)N(CCc2ccccc2)C(=O)C1 (stereo not given) | 93.5 |

| SMILES | viability [%] |
| --- | --- |
| Cc1c(Cl)cccc1N1C(=O)c2ccccc2C1=O | 89.5 |
| CCN(CC)CCCN(Cc1cc2cc(OC)ccc2[nH]c1=O)C(=O)Nc1ccccc1 | 90 |
| O=C1CCCC2=C1C(c1ccsc1)CC(=O)N2c1ccccc1 (stereo not given) | 90.5 |
| Cc1ccc(NC(=O)CSc2nnc(NC(=O)CN3CCOCC3)s2)cc1 | 102 |
| COC(=O)c1ccccc1NS(=O)(=O)c1ccc(F)cc1 | 120 |
| COc1cccc(NC(=O)N2CCN(c3cccc(C)c3C)CC2)c1 | 102 |
| CC(C)CN(C(=O)COC(=O)Cc1n[nH]c(=O)c2ccccc12)C1CCS(=O)(=O)C1 (stereo not given) | 97.5 |
| CC1CCCC(C(=O)OCc2ccccc2)N1 (stereo not given) | 119 |
| COc1cccc(NC(=O)NC2(C(F)(F)F)Oc3ccccc3O2)c1 | 91.5 |
| CCC(=O)N1CCc2cc(OC)c(OC)cc2C1COc1ccc(C(=O)OC)cc1 (stereo not given) | 94.5 |
| Cc1ccc(-c2cc(C(=O)N3CCCC3)no2)cc1 | 93.5 |
| CCn1nc(C)c(NC(=O)c2cc(Br)ccc2Cl)c1C | 84.5 |
| Cc1cc2nc3c(nc2cc1C)C1(C(=O)O)CCC3(C)C1(C)C (stereo not given) | 103 |
| COc1ccccc1CN1CC(C(=O)N2CCN(c3ccc(F)cc3)CC2)CC1=O (stereo not given) | 92 |
| CC(=O)N1CCC2(CC1)CC(=O)c1cc(OCC(=O)NCc3ccco3)ccc1O2 | 106 |
| Cc1ccc(C(=O)CCC2CCCC2=O)cc1 (stereo not given) | 90.5 |
| Cc1nc(CNS(=O)(=O)c2ccc3c(c2)OCCO3)cs1 | 96 |
| CCOCCCNC(=O)C1CCN(C(=O)Nc2ccc(Cl)cc2)CC1 | 103 |
| CCc1nc2c(cnn2-c2ccc(Cl)cc2)c(=O)n1-c1ccc2c(c1)OCCO2 | 90 |
| CCOc1ccc(C2CC(=O)NC3=C2C(=O)CCC3)cc1Cl (stereo not given) | 108 |

biological target: Receptor tyrosine-protein kinase erbB-2 (Homo sapiens) (UniProt P04626); assay: as above; conditions: 18-24 h, at 10 µM, stronger effect = lower value
Sequence (P04626 whole entry, looked up): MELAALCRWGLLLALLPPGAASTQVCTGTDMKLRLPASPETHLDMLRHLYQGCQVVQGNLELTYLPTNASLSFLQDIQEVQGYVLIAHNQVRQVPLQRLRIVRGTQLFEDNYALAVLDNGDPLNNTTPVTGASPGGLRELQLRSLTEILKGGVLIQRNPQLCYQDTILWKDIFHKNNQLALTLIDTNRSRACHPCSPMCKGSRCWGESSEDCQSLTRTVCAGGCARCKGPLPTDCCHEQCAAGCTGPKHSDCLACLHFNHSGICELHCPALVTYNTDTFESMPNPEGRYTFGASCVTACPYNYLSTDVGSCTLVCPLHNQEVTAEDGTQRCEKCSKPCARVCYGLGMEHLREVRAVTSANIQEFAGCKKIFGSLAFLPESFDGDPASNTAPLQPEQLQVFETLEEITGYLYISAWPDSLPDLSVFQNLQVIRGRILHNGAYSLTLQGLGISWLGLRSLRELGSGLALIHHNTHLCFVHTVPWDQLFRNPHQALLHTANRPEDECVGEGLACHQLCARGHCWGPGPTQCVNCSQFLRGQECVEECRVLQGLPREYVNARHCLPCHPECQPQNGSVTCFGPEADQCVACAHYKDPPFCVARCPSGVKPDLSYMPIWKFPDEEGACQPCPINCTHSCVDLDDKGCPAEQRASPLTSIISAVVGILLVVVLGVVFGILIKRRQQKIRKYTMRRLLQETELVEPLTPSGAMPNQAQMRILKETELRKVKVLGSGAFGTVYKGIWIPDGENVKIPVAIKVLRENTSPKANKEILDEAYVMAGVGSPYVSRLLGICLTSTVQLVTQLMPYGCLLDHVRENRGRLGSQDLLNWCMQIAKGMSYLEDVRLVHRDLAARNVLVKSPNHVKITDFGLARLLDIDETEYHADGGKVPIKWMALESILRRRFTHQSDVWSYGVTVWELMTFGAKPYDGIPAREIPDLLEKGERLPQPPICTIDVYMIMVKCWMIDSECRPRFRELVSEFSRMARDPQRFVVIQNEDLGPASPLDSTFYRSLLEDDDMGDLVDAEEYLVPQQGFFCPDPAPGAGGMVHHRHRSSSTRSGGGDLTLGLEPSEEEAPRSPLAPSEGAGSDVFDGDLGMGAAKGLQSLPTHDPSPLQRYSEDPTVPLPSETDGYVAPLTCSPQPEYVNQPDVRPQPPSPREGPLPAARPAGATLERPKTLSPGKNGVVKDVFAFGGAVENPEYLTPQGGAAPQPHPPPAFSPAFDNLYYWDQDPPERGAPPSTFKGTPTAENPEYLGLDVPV

| SMILES | Her2 level |
| --- | --- |
| Cc1noc(C)c1COc1cccc(C(=O)Nc2ccc(C#N)cc2)c1 | 90% (inactive) |
| Cc1ccc(NCc2nnc(SCC(=O)N3CCCCC3)n2CC2CCCO2)c(C)c1 (stereo not given) | 99% (inactive) |
| COc1ccc(S(=O)(=O)N2CCOCC2)cc1C(=O)Nc1cc(C)on1 | 124% (inactive) |
| CC(NC(=O)c1ccco1)C(c1cccs1)N1CCN(c2ccc(F)cc2)CC1 (stereo not given) | 89% (inactive) |
| CCN1C(=O)NC(c2cc(Br)ccc2OC)C(C(=O)OC)=C1C (stereo not given) | 114% (inactive) |
| COc1ccc(N2CCN(C(c3cccs3)c3nnnn3C3CCCC3)CC2)cc1 (stereo not given) | 95% (inactive) |
| c1ccc(-n2c(Sc3cnccn3)nnc2-c2cccs2)cc1 | 109% (inactive) |
| Nn1c(SCC(=O)Nc2ccc3c(c2)OCCO3)nnc1C(F)(F)F | 78.5% (inactive) |
| O=C(NC1=NCCS1)NC12CC3CC(CC(C3)C1)C2 | 106% (inactive) |
| CC1CCCCC1NC(=O)Cn1nnc(-c2ccc(Cl)cc2)n1 (stereo not given) | 92.5% (inactive) |
| CCOC(=O)C(NC(=O)c1ccc(OC)cc1)(N1CCOCC1)C(F)(F)F (stereo not given) | 95.5% (inactive) |
| CC(C)Cc1cc(C(=O)Nc2c(F)cc(F)cc2Br)no1 | 106% (inactive) |
| CCC(C)(C(=O)NC1CCCCC1)N(CC1CCCO1)C(=O)c1ccccn1 (stereo not given) | 99% (inactive) |
| COCCNC(=O)C(c1ccc(C)o1)N(Cc1ccc(OC)cc1)C(=O)Cn1nnc2ccccc21 (stereo not given) | 98% (inactive) |
| CC(=O)c1c(C)[nH]c(C(=O)N2CCN(C(=O)c3ccco3)CC2)c1C | 102% (inactive) |
| O=C(NC12CC3CC(CC(C3)C1)C2)c1cncc(O)c1 | 89% (inactive) |
| CCOC(=O)C1CCN(c2nc3ccccc3nc2C(C#N)C(=O)OCCOC)CC1 (stereo not given) | 98% (inactive) |
| Cc1ccccc1-c1nc(CN2CCC(C(=O)NCCCN3CCOCC3)CC2)c(C)o1 | 107% (inactive) |
| COc1ccccc1NC(=O)C1=C(C)Nc2nnnn2C1c1ccccc1OC (stereo not given) | 76.5% (inactive) |
| O=C(C1CCCN(S(=O)(=O)c2cnc[nH]2)C1)N1CC(=O)N(CCc2ccccc2)C(=O)C1 (stereo not given) | 92% (inactive) |

| SMILES | Her2 level |
| --- | --- |
| Cc1c(Cl)cccc1N1C(=O)c2ccccc2C1=O | 85.5% (inactive) |
| CCN(CC)CCCN(Cc1cc2cc(OC)ccc2[nH]c1=O)C(=O)Nc1ccccc1 | 73% (inactive) |
| O=C1CCCC2=C1C(c1ccsc1)CC(=O)N2c1ccccc1 (stereo not given) | 96% (inactive) |
| Cc1ccc(NC(=O)CSc2nnc(NC(=O)CN3CCOCC3)s2)cc1 | 82% (inactive) |
| COC(=O)c1ccccc1NS(=O)(=O)c1ccc(F)cc1 | 83.5% (inactive) |
| COc1cccc(NC(=O)N2CCN(c3cccc(C)c3C)CC2)c1 | 72.5% (inactive) |
| CC(C)CN(C(=O)COC(=O)Cc1n[nH]c(=O)c2ccccc12)C1CCS(=O)(=O)C1 (stereo not given) | 98.5% (inactive) |
| CC1CCCC(C(=O)OCc2ccccc2)N1 (stereo not given) | 94% (inactive) |
| COc1cccc(NC(=O)NC2(C(F)(F)F)Oc3ccccc3O2)c1 | 98% (inactive) |
| CCC(=O)N1CCc2cc(OC)c(OC)cc2C1COc1ccc(C(=O)OC)cc1 (stereo not given) | 83% (inactive) |
| Cc1ccc(-c2cc(C(=O)N3CCCC3)no2)cc1 | 106% (inactive) |
| CCn1nc(C)c(NC(=O)c2cc(Br)ccc2Cl)c1C | 78% (inactive) |
| Cc1cc2nc3c(nc2cc1C)C1(C(=O)O)CCC3(C)C1(C)C (stereo not given) | 95.5% (inactive) |
| COc1ccccc1CN1CC(C(=O)N2CCN(c3ccc(F)cc3)CC2)CC1=O (stereo not given) | 86% (inactive) |
| CC(=O)N1CCC2(CC1)CC(=O)c1cc(OCC(=O)NCc3ccco3)ccc1O2 | 112% (inactive) |
| Cc1ccc(C(=O)CCC2CCCC2=O)cc1 (stereo not given) | 102% (inactive) |
| Cc1nc(CNS(=O)(=O)c2ccc3c(c2)OCCO3)cs1 | 142% (inactive) |
| CCOCCCNC(=O)C1CCN(C(=O)Nc2ccc(Cl)cc2)CC1 | 92.5% (inactive) |
| CCc1nc2c(cnn2-c2ccc(Cl)cc2)c(=O)n1-c1ccc2c(c1)OCCO2 | 86.5% (inactive) |
| CCOc1ccc(C2CC(=O)NC3=C2C(=O)CCC3)cc1Cl (stereo not given) | 97.5% (inactive) |
